# PubChem BioAssay (NCATS)
# Records with an inconclusive call do not appear. A call without a number means that no potency is given here. A number with no mark means an inactive call. Activity calls are given as the source filed them. Calls come from the whole dose curve; as a rule, active = well fitted curve in the direction sought with a large enough effect; inconclusive = small, poorly fitted or top-dose-only effect, or another doubt; inactive = no such curve, though single readings can be large; an effect the other way counts as inactive or inconclusive.
# Legend:
# MKL-1 = test: qHTS assay to identify novel small-molecules to repurpose for Merkel cell carcinoma treatment (AID 1296009); conditions: MCC and control cell lines, CellTiter-Glo viability, 72 h; series mostly up to 46 µM; note: nearly all actives have a fitted effect of over 60% in size; note: potency is the fitted concentration of half-maximal effect
# Method in brief: (§1)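 Cell viability, measured as CellTiter-Glo luminescence, was normalized between DMSO and no-cell wells. The cells had been exposed to 8- or 11-point compound dilutions for 72 hr at 37 degree celsius.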
# WaGa = test: as above; conditions: MCC and control cell lines, CellTiter-Glo viability, 72 h; series mostly up to 46 µM
# Method in brief: as §1
# UISO = test: as above; conditions: MCC and control cell lines, CellTiter-Glo viability, 72 h; series mostly up to 46 µM
# Method in brief: as §1
# C33A = test: Primary qHTS to identify gynecologic anti-cancer compounds using libraries of approved drugs and bioactive compounds (AID 1345084); conditions: Gynecologic cancer cell panel viability, ATPlite luminescence, 48 h; series mostly up to 57.5 µM; note: nearly all actives have a fitted effect of over 55% in size; note: potency is the fitted concentration of half-maximal effect
# Method in brief: (§2)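 Five-point cytotoxicity, 48 h drug exposure at 37 C, 5% CO2, on cells seeded 16 h beforehand. ATP content read by ATPlite luminescence.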
# CASKI = test: as above; conditions: Gynecologic cancer cell panel viability, ATPlite luminescence, 48 h; series mostly up to 57.5 µM
# Method in brief: as §2
# Es-2 = test: as above; conditions: Gynecologic cancer cell panel viability, ATPlite luminescence, 48 h; series mostly up to 57.5 µM
# Method in brief: as §2
# HeLa = test: as above; conditions: Gynecologic cancer cell panel viability, ATPlite luminescence, 48 h; series mostly up to 57.5 µM
# Method in brief: as §2
# Hek293T = test: as above; conditions: Gynecologic cancer cell panel viability, ATPlite luminescence, 48 h, control line for the selectivity index; series mostly up to 57.5 µM
# Method in brief: as §2
# JEG-3 = test: as above; conditions: Gynecologic cancer cell panel viability, ATPlite luminescence, 48 h; series mostly up to 57.5 µM
# Method in brief: as §2
# OV90 = test: as above; conditions: Gynecologic cancer cell panel viability, ATPlite luminescence, 48 h; series mostly up to 57.5 µM
# Method in brief: as §2
# PA-1 = test: as above; conditions: Gynecologic cancer cell panel viability, ATPlite luminescence, 48 h; series mostly up to 57.5 µM
# Method in brief: as §2
# SKOV3 = test: as above; conditions: Gynecologic cancer cell panel viability, ATPlite luminescence, 48 h; series mostly up to 57.5 µM
# Method in brief: as §2
# Tov-21-G = test: as above; conditions: Gynecologic cancer cell panel viability, ATPlite luminescence, 48 h; series mostly up to 57.5 µM
# Method in brief: as §2
# Tov112D = test: as above; conditions: Gynecologic cancer cell panel viability, ATPlite luminescence, 48 h; series mostly up to 57.5 µM
# Method in brief: as §2
# [1] = qHTS assay to identify inhibitors of the type 1 interferon - major histocompatibility complex class I in skeletal muscle: Counter screen cell viability and HiBit confirmation (AID 1347412); conditions: iHSKM muscle cells + IFN-b, HiBiT or CellTiter-Glo, 24 h; Potency: HiBiT; Viability, at 45.9 µM (top of the series); note: nearly all actives have a fitted effect of over 60% in size; note: potency is the fitted concentration of half-maximal effect
# Method in brief: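 Luminescence read-out: Nano-Glo HiBiT lytic signal from C-terminally HiBiT-tagged HLA-B in CRISPR-edited human myoblasts, plus CellTiter Glo ATP as viability counter screen. IFN-beta 4.0 ng/ml; 24 hrs treatment at 37 C, 5% CO2.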
# [2] = Drug repurposing screens with cells derived from glioblastoma tumor samples (AID 1345199); conditions: GBM patient neurospheres viability, ATP luminescence, 48 h; Potency: tumour line A; series mostly up to 46.1 µM; note: nearly all actives have a fitted effect of over 40% in size
# Method in brief: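 Primary testing used CD133+ neurospheres from four GBM patients, seven concentrations, 48 h exposure and ATP-based viability; confirmation added three slower-growing patient lines.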
# NIH3T3 = test: qHTS assay to identify novel small-molecules to repurpose for Merkel cell carcinoma treatment (AID 1296009); conditions: MCC and control cell lines, CellTiter-Glo viability, 72 h; at 44.8 µM (top of the series) unless noted; note: nearly all actives have a fitted effect of over 60% in size; note: potency is the fitted concentration of half-maximal effect
# Method in brief: as §1
# MKL-2 = test: as above; conditions: MCC and control cell lines, CellTiter-Glo viability, 72 h; series mostly up to 46 µM
# Method in brief: as §1
structure (smiles),measurement,setting,value
CCOc1cc2ncc(C#N)c(Nc3ccc(OCc4ccccn4)c(Cl)c3)c2cc1NC(=O)C=CCN(C)C,Potency,MKL-1,inactive
same,Potency,WaGa,inactive
C[C@H](NCc1ccc(OCc2cccc(F)c2)cc1)C(N)=O,Potency,MKL-1,10.5 µM (active)
same,Potency,UISO,16.6 µM (active)
same,Potency,WaGa,18.7 µM (active)
CCOC(=O)[C@@H](N)Cc1ccc(-c2cc(O[C@H](c3ccc(Cl)cc3-n3ccc(C)n3)C(F)(F)F)nc(N)n2)cc1,Potency,MKL-1,inactive
same,Potency,UISO,inactive
same,Potency,WaGa,inactive
same,Potency,C33A,inactive
same,Potency,CASKI,inactive
same,Potency,Es-2,inactive
same,Potency,HeLa,inactive
same,Potency,Hek293T,inactive
same,Potency,JEG-3,inactive
same,Potency,OV90,inactive
same,Potency,PA-1,inactive
same,Potency,SKOV3,inactive
same,Potency,Tov-21-G,inactive
same,Potency,Tov112D,inactive
same,Potency,[1],19.8 µM (active)
Cc1[nH]c(C=C2C(=O)Nc3ccccc32)c(C)c1CCC(=O)O,Potency,MKL-1,0.372 µM (active)
same,Potency,UISO,0.469 µM (active)
same,Potency,WaGa,0.187 µM (active)
C[C@H](NC(=O)C(C#N)=Cc1cccc(Br)n1)c1ccccc1,Potency,MKL-1,inactive
same,Potency,WaGa,inactive
CC(C)N1[N]C(=C2C=c3cc(O)ccc3=N2)c2c(N)ncnc21,Potency,MKL-1,10.5 µM (active)
same,Potency,UISO,0.833 µM (active)
same,Potency,WaGa,5.9 µM (active)
O=C(NCc1ccccc1)[C@H](Cc1ccccc1)NC(=O)[C@@H]1O[C@@H]1C(=O)NCCc1ccc(O)cc1,Potency,MKL-1,inactive
same,Potency,UISO,inactive
C#C[C@]1(O)CC[C@@H]2[C@@H]3CCc4cc(O)ccc4[C@H]3CC[C@@]21C,Potency,MKL-1,inactive
same,Potency,WaGa,inactive
Cc1onc(-c2ccccc2)c1C(=O)N[C@@H]1C(=O)N2[C@@H](C(=O)O)C(C)(C)S[C@@H]12,Potency,MKL-1,inactive
same,Potency,UISO,inactive
same,Potency,WaGa,inactive
same,Potency,[2],inactive
CC(Cc1ccc(O)c(O)c1)(NN)C(=O)O (centres undefined),Potency,MKL-1,inactive
same,Potency,UISO,inactive
same,Potency,WaGa,inactive
CN(CC(=O)N(Cc1ccc(C2CCCCC2)cc1)c1ccc(C(=O)O)c(O)c1)S(=O)(=O)c1c(F)c(F)c(F)c(F)c1F,Potency,MKL-1,8.33 µM (active)
same,outcome,NIH3T3,inactive
same,Potency,UISO,inactive
same,Potency,WaGa,6.62 µM (active)
CC(C)(C)[C@H](NC(=O)c1ccc(N)c(Cl)c1)C(=O)N1CCC[C@@H]1C(=O)N[C@H](C#N)CC(=O)O,"activity change, negative = cytotoxicity",MKL-1,0.918% [at 4.84 µM]
same,outcome,NIH3T3,inactive [at 4.96 µM]
same,"activity change, negative = cytotoxicity",UISO,4.89% [at 4.84 µM]
same,"activity change, negative = cytotoxicity",WaGa,-0.0966% [at 4.84 µM]
COc1cc(C)c(C=CC(C)=CC=CC(C)=CC(=O)O)c(C)c1C,Potency,MKL-1,inactive
same,Potency,UISO,inactive
same,Potency,WaGa,inactive
C=CCNc1c(O)cc2c(O)c1C[C@@H](C)C[C@H](OC)[C@@H](O)[C@@H](C)C=C(C)[C@H](OC(N)=O)[C@@H](OC)C=CC=C(C)C(=O)N2,Potency,MKL-1,11.8 µM (active)
same,Potency,UISO,2.35 µM (active)
same,Potency,WaGa,2.09 µM (active)
COc1ccc(Nc2cc(-c3cnc(N)nc3)nc(N3CCOCC3)n2)cn1,Potency,MKL-1,inactive
same,Potency,UISO,4.18 µM (active)
Oc1ccc(-c2ccc(-c3cc(Nc4cccc(CNC5CC5)c4)n[nH]3)cc2)c(O)c1,Potency,MKL-1,6.62 µM (active)
same,Potency,UISO,5.26 µM (active)
COc1cc(C)c(Sc2cnc(NC(=O)c3ccc(CNC(C)C(C)(C)C)cc3)s2)cc1C(=O)N1CCN(C(C)=O)CC1 (centres undefined),Potency,MKL-1,20.9 µM (active)
same,Potency,UISO,18.7 µM (active)
same,Potency,WaGa,16.6 µM (active)
COc1cccc2c1C(=O)c1c(O)c3c(c(O)c1C2=O)C[C@@](O)(C(=O)CO)C[C@H]3O[C@H]1C[C@H](N)[C@H](O)[C@H](C)O1,Potency,MKL-1,0.118 µM (active)
same,Potency,WaGa,0.0743 µM (active)
COc1cccc2c1C(=O)c1c(O)c3c(c(O)c1C2=O)C[C@@](O)(C(=O)CO)C[C@@H]3O[C@H]1C[C@H](N)[C@H](OC2CCCCO2)[C@H](C)O1 (some centres undefined),Potency,MKL-1,2.64 µM (active)
same,Potency,UISO,1.66 µM (active)
same,Potency,WaGa,1.66 µM (active)
COc1ccc2cc([S+]([O-])Cc3ncc(C)c(OC)c3C)nc2c1,Potency,MKL-1,inactive
same,Potency,WaGa,inactive
COc1ccc2c(c1OC)C(=O)OC2[C@H]1c2c(cc3c(c2OC)OCO3)CCN1C (some centres undefined),Potency,MKL-2,inactive
same,Potency,UISO,0.469 µM (active)
COc1cc(OC)c(C=CS(=O)(=O)Cc2ccc(OC)c(NCC(=O)O)c2)c(OC)c1,Potency,MKL-2,0.0935 µM (active)
NC(=NCCCCCCN=C(N)N=C(N)Nc1ccc(Cl)cc1)N=C(N)Nc1ccc(Cl)cc1,Potency,MKL-2,11.8 µM (active)
N#Cc1c(C2CCNCC2)cc(-c2c(O)cccc2OCC2CC2)nc1N,Potency,MKL-1,inactive
same,Potency,C33A,inactive
same,Potency,Es-2,inactive
same,Potency,HeLa,inactive
same,Potency,Hek293T,inactive
same,Potency,OV90,inactive
same,Potency,Tov-21-G,14.1 µM (active)
same,Potency,Tov112D,inactive
same,Potency,[1],inactive
c1cncc(CN2CCC(n3ncc4c(N5CCOCC5)nc(-c5ccc6[nH]ccc6c5)nc43)CC2)c1,Potency,MKL-1,inactive
same,Potency,C33A,31.6 µM (active)
same,Potency,CASKI,10 µM (active)
same,Potency,Hek293T,11.2 µM (active)
same,Potency,OV90,22.4 µM (active)
same,Potency,PA-1,17.8 µM (active)
same,Potency,SKOV3,10 µM (active)
same,Potency,Tov-21-G,12.6 µM (active)
same,Potency,Tov112D,28.2 µM (active)
